Source: PubChem BioAssay AID1159580 (chemical genetic matrix, 2015)
Among all 5,500 compounds or so, about 2,000 (36%) were called active. Inconclusive results (about 18%) are left out. No stated cut-off is given here; in the data, active means normalized growth mostly below about 0.91 (no sharp cut-off); inconclusive means no clear call, values can overlap the other calls; inactive means mostly above about 0.92. The list shows a part of the results.

Assay: chemical genetic growth profiling, strain panel (AID 1159580);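 further: tested at 20 µM; growth read once vehicle control cultures reached saturation at 30 °C; 1 = growth at the plate median or of vehicle wells; lower values mean less growth of the strain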
Conditions: S. cerevisiae deletion strains, growth OD

Measured: normalized growth

Cn1nc(-c2ccccc2)c(O)c(N=Nc2ccccc2)c1=O
inactive: locus YAR019C, strain CDC15, active compounds read low 0.964 | locus YBL105C, strain PKC1, active compounds read low 0.972 | locus YBR135W, strain CKS1, active compounds read low 0.957 | locus YBR136W, strain MEC1, active compounds read low 0.96 | locus YBR160W, strain CDC28, active compounds read low 0.976 | locus YDL017W, strain CDC7, active compounds read low 0.983 | locus YDL028C, strain MPS1, active compounds read low 0.963 | locus YDL101C, strain DUN1, active compounds read low 0.972 | locus YDL108W, strain KIN28, active compounds read low 0.962 | locus YDL132W, strain cdc53, active compounds read low 0.968 | locus YDL214C, strain PRR2, active compounds read low 0.906 | locus YDR052C, strain DBF4, active compounds read low 0.985 | locus YDR054C, strain cdc34, active compounds read low 0.971 | locus YDR226W, strain ADK1, active compounds read low 0.971 | locus YDR477W, strain SNF1, active compounds read low 0.917 | locus YER123W, strain YCK3, active compounds read low 0.858 | locus YER133W, strain GLC7, active compounds read low 0.898 | locus YFL009W, strain cdc4, active compounds read low 0.969 | locus YFL029C, strain CAK1, active compounds read low 0.969 | locus YFR003C, strain YPI1, active compounds read low 0.971 | locus YFR019W, strain FAB1, active compounds read low 0.898 | locus YFR028C, strain CDC14, active compounds read low 0.974 | locus YGR040W, strain KSS1, active compounds read low 0.905 | locus YGR052W, strain FMP48, active compounds read low 0.998 | locus YGR092W, strain DBF2, active compounds read low 0.913 | locus YHR030C, strain SLT2, active compounds read low 0.931 | locus YHR079C, strain IRE1, active compounds read low 0.982 | locus YHR082C, strain KSP1, active compounds read low 0.964 | locus YHR205W, strain SCH9, active compounds read low 0.943 | locus YIL147C, strain SLN1, active compounds read low 0.964 | locus YJL095W, strain BCK1, active compounds read low 0.993 | locus YJL128C, strain PBS2, active compounds read low 0.95 | locus YJL157C, strain FAR1, active compounds read low 0.89 | locus YJR016C, strain ILV3, active compounds read low 0.976 | locus YJR066W, strain TOR1 (second series), active compounds read low 0.854 | locus YJR066W, strain TOR1, active compounds read low 0.981 | locus YKL048C, strain ELM1, active compounds read low 0.944 | locus YKL067W, strain YNK1, active compounds read low 0.906 | locus YKL101W, strain HSL1, active compounds read low 0.921 | locus YKL193C, strain SDS22, active compounds read low 0.968 | locus YKL203C, strain TOR2, active compounds read low 0.98 | locus YLR113W, strain HOG1, active compounds read low 0.953 | locus YLR133W, strain CKI1, active compounds read low 0.944 | locus YLR403W, strain SFP1, active compounds read low 0.89 | locus YML070W, strain DAK1, active compounds read low 0.885 | locus YMR001C, strain CDC5, active compounds read low 0.961 | locus YMR205C, strain PFK2 (second series), active compounds read low 0.937 | locus YMR277W, strain FCP1, active compounds read low 0.973 | locus YNL006W, strain LST8, active compounds read low 0.967 | locus YNL020C, strain ARK1, active compounds read low 0.927 | locus YNL161W, strain CBK1, active compounds read low 0.965 | locus YNL183C, strain NPR1, active compounds read low 1 | locus YNL207W, strain RIO2, active compounds read low 0.964 | locus YNL222W, strain SSU72, active compounds read low 0.966 | locus YNL307C, strain MCK1 (second series), active compounds read low 0.941 | locus YOL078W, strain AVO1, active compounds read low 0.968 | locus YOL136C, strain PFK27, active compounds read low 0.907 | locus YOR061W, strain CKA2, active compounds read low 0.864 | locus YOR119C, strain RIO1, active compounds read low 0.952 | locus YOR231W, strain MKK1, active compounds read low 0.95 | locus YOR329C, strain SCD5, active compounds read low 0.974 | locus YPL031C, strain PHO85, active compounds read low 0.918 | locus YPL153C, strain RAD53, active compounds read low 0.914 | locus YPL204W, strain HRR25, active compounds read low 0.93 | locus YPL209C, strain IPL1, active compounds read low 0.972 | locus YPL256C, strain CLN2, active compounds read low 0.998 | locus YPR025C, strain CCL1, active compounds read low 0.97 | locus YPR106W, strain ISR1, active compounds read low 0.977 | locus YPR111W, strain DBF20, active compounds read low 0.988 | strain NNK1, active compounds read low 0.966 | strain TSCII, active compounds read low 0.963
